From PubChem BioAssay AID652104 (National Center for Advancing Translational Sciences (NCATS), 2013) come the findings set out here.

Among all 410,000 compounds or so, about 7,200 (1.8%) were called active. Where a call stands in place of a potency, no number is given. Another 7% or so got no clear call; they are omitted. The full list was thinned out, with actives kept by preference. Unmarked numbers belong to inactive results. Calls follow the shape of the dose curve; as a rule, active = well fitted activation curve with a large enough effect; inconclusive = small, poorly fitted or top-dose-only effect, or another doubt; inactive = no such curve, though single readings can be large or run the other way.
Potency is read from the fitted curve at half-maximal effect.

The assay is described as follows: qHTS of TDP-43 Inhibitors. Also: nearly all actives have a fitted effect of over 50% in size. The conditions noted are these: TDP-43 expressing yeast growth rescue, BacTiter-Glo, 24 h; series mostly up to 46.1 µM. The gist of the method:
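In this qHTS, compounds that restore growth of yeast expressing TDP-43 appear as activators. Cells (OD600=0.02, galactose medium, raffinose-pregrown) are incubated with compound 24 hr at 30 deg C and growth is quantified by BacTiter-Glo.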
For orientation: In qHTS, concentration-response curves come from the screen itself.
Consider `CC(C)C12CN3CC(C(C)C)(CN(C1)C3c1ccc(OCc3ccccc3)cc1)C2=O` (stereo not drawn), for which the Potency entry was “inactive”.
Still for that read-out and setting: next, `CCC(C(=O)Nc1cccc(-c2nc3cccnc3s2)c1C)c1ccccc1` (stereo not drawn): “inactive”.
As to `COc1ccc(C(=O)NC(=S)NNC(=O)CCc2ccccc2)cc1`, the Potency is 17.8 µM (active).
The same measure, in the same setting: next, `CCCCS(=O)(=O)c1oc(-c2cccs2)nc1S(=O)(=O)c1ccccc1`: “inactive”; `Cc1cccc(Cn2c(CN3CCC(C(=O)NCc4ccccc4Cl)CC3)cc3ccccc32)c1`: “inactive”.
Still for that read-out and setting: next, `C=CCn1c(-c2ccccc2OCC)n[nH]c1=S`: “inactive”.
On the same count and under the same terms, next, `Cc1ccccc1NC(=O)Cn1cc(C(=O)c2cccs2)c2ccccc21`: “inactive”; `O=C(O)C1CC(=O)N(Cc2cccnc2)C1` (stereo not drawn): “inactive”.
As for `CCC(=O)N1CCc2cc(S(=O)(=O)NC(CC(C)C)C(=O)NCCc3cccc(C)c3)ccc21` (stereo not drawn), the Potency entry is “inactive”.
The same measure, in the same setting: next, `COc1cccc2c1cc1c(=O)n(CC(=O)N3CCN(c4cccc(Cl)c4)CC3)nc(C)n12`: “inactive”.
Turning to `Cc1ccc(CNC(=O)CCC(=O)N2Cc3ccccc3Oc3ncccc32)cc1`, the growth rescue (activation) was 14.9% [at 9.22 µM].
On to `CN(Cc1ccccc1)c1ncnc2onc(-c3ccc(F)cc3)c12`, for which the Potency is 35.5 µM (active).
Consider `CC1CN(C(=O)N2CCC(C(=O)NCc3cccs3)CC2)c2ccccc2O1` (stereo not drawn), for which the Potency result was “inactive”.
The same measure, in the same setting: next, `Cc1cccc(-n2ccnc2SCC(=O)Nc2cccc3ccccc23)c1C`: 22.4 µM (active).
Consider `O=C(CSCc1ccc([N+](=O)[O-])cc1)Nc1cccc(C(=O)Nc2ccccc2C(=O)O)c1`, for which the Potency result is “inactive”.
In the case of `COc1cc(CNC(=O)c2cc3n(n2)CCCN(Cc2cccc(F)c2)C3=O)cc(OC)c1OC`, the Potency result is “inactive”.
On the same count and under the same terms, next, `O=C(Oc1ccc(F)cc1)N1CCOCC1`: “inactive”; `COc1ccc(-c2cc(C(=O)N(C)Cc3ccccc3)c3ccccc3n2)cc1`: 14.1 µM (active); `O=C(c1ccc(Cl)nc1)N1CCN(S(=O)(=O)c2ccc3c(c2)OCCO3)CC1`: “inactive”.
In the case of `CCS(=O)(=O)N1CCC(n2c(C)nc3cccnc32)CC1`, the Potency result was “inactive”.
As to `COc1ccc2c(c1)CCc1c(C(=O)N3CCCC3)noc1-2`, the Potency result is “inactive”.
As to `CCn1cc(C(=O)NCc2ccc(C)cc2)c(=O)c2cc(S(=O)(=O)N3CCc4ccccc4C3)ccc21`, the Potency result was “inactive”.
On the same count and under the same terms, next, `O=C(CNC(=O)OCc1ccccc1)NC1CCCCNC1=O` (stereo not drawn): “inactive”.
The same measure, in the same setting: next, `COC(=O)c1sc2ncccc2c1-n1c(C)ccc1C`: “inactive”; `COc1ccc(OCC(=O)NCCS(=O)(=O)N2CCN(c3ccc(F)cc3)CC2)cc1`: “inactive”.
For `S=C(NCC1CCCO1)N1CCN(c2ccc(Cl)c(Cl)c2)CC1` (stereo not drawn), the Potency is 22.4 µM (active).
On the same count and under the same terms, next, `CCOC(=O)c1ccccc1NC(=O)c1sc2nc(-c3ccc(F)cc3)cn2c1C`: “inactive”.
In the case of `CC(=O)c1ccc(NC(=O)CCc2nc(-c3ccc(C)cc3)no2)cc1`, the Potency entry was “inactive”.
On the same count and under the same terms, next, `COc1cccc(Cn2c(SCc3ccc(C(=O)N4CCC(C)CC4)cc3)nc3ccncc32)c1`: “inactive”; `Cc1c(CNC2CCCCC2)c(C(=O)O)c(C)n1Cc1cccc(Cl)c1`: “inactive”.
Same read-out and setting: next, `Cc1cc2nc(-c3ccco3)c(Cc3cccc(F)c3)n2c(C)c1Br`: 3.16 µM (active).
The same measure, in the same setting: next, `CCOc1ccc(CNC(=O)Cn2cc3c(n2)-c2c(oc(C(=O)N4CCCC4)c2C)CC3)cc1`: “inactive”; `CCS(=O)(=O)N1CCc2cc(C(=O)NCc3ccc(C)cc3)ccc21`: “inactive”; `Cc1cccc(N2CCN(C(=O)CCn3c(=O)c4cccn4c4cccnc43)CC2C)c1` (stereo not drawn): “inactive”.
For the compound `Fc1ccc(-c2nn(-c3ccccc3Cl)c3c2cnc2ccccc23)cc1`, the Potency result was “inactive”.
On the same count and under the same terms, next, `O=C(Cc1ccccc1)NCC1OCCc2ccccc21` (stereo not drawn): “inactive”; `COc1ccc(Br)cc1CN(C)CC(=O)Nc1cc([N+](=O)[O-])ccc1OC`: “inactive”.
Consider `Cc1ccccc1OCC(=O)NCC(=O)OCC(=O)c1ccc2ccccc2c1`, for which the Potency entry was “inactive”.
As to `Cc1cc(NC(=O)C2CCC(CNS(=O)(=O)c3ccc(Br)s3)CC2)ccc1Br` (stereo not drawn), the Potency entry was “inactive”.
On the same count and under the same terms, next, `COc1ccc(C)cc1Nc1n[n+](-c2ccccc2)c(-c2cccc(Cl)c2Cl)s1`: 35.5 µM (active).
Same read-out and setting: next, `Cc1cccc(C(CC(=O)NCC2(c3ccccc3)CCCC2)c2ccccc2)c1O` (stereo not drawn): “inactive”.
For the compound `Cc1[nH]c2ccccc2c1C(c1ccccc1)c1cccs1` (stereo not drawn), the Potency is 25.1 µM (active).
Turning to `COc1cc(F)ccc1-c1cc(C(=O)NCC2CCCCC2)[nH]n1`, the Potency is 25.1 µM (active).
Still for that read-out and setting: next, `COC(=O)c1ccc(-c2nc3cc(NC(C)=O)ccc3o2)cc1`: “inactive”; `COc1cc(C(=O)Nc2ccc(-n3c(C)nc4ccccc4c3=O)cc2)cc(OC)c1OC`: “inactive”.
Same read-out and setting: next, `O=C(CCSc1ccccc1)NCCSc1ccccn1`: “inactive”.
On the same count and under the same terms, next, `Cc1ccc(C(=O)Nc2ccc(OCc3cc(=O)n4c(C)csc4n3)cc2)cc1`: “inactive”; `Cc1cc(C)c(S(=O)(=O)N2CCOCC2)cc1C`: “inactive”; `CC1=C(c2ccc(C)cc2)S(=O)(=O)NC1=NCCCN1CCN(c2cc(C)ccc2C)CC1`: “inactive”.
For the compound `O=C(Cn1c(-c2cccs2)cc2ccccc21)NCCc1ccc(Cl)cc1`, the Potency result is “inactive”.
Turning to `CC(C)Cn1cnc2c(SCc3ccc(Cl)cc3)nc(N)nc21`, the Potency entry was “inactive”.
In the case of `Cc1ccc2nc(N3CCN(c4cccc(Cl)c4)CC3)c3nnnn3c2c1`, the Potency entry was “inactive”.
With `COC(=O)c1ccc(NC(=O)C23CC4CC(C2)CC(n2cnc(Cl)n2)(C4)C3)cc1`, the Potency is 25.1 µM (active).
Take `Cc1ccc(NC(=O)Cn2nnc3sc4c(c3c2=O)CCC(C)C4)cc1` (stereo not drawn): the Potency result is “inactive”.
Same read-out and setting: next, `CC1Cc2nc(SCC(=O)Nc3ccccc3F)n(C)c(=O)c2S1` (stereo not drawn): “inactive”; `CCCC12CN3CC(C)(CN(C1)C3c1ccccc1Cl)C2=O` (stereo not drawn): “inactive”.
`CCn1c(C(=O)Nc2cc(Cl)ccc2C)cc2sc(Cl)cc21`: the Potency result is “inactive”.
Regarding `CC1CC(=O)Nc2ccccc2N1S(=O)(=O)c1cccs1` (stereo not drawn), the Potency result was “inactive”.
Same read-out and setting: next, `CC1Cc2ccccc2N1C(=O)CSc1nc2ccccc2o1` (stereo not drawn): 12.6 µM (active); `S=C(Nc1cccc(Br)c1)N1CCn2cccc2C1c1cccnc1` (stereo not drawn): “inactive”.
Same read-out and setting: next, `COc1ccc(OC)c(C(=O)c2ccc(C(=O)N3CCN(Cc4csc(C)n4)CC3)cc2)c1`: “inactive”; `O=C(COC(=O)c1cccc(Cl)c1Cl)NC1CCCCCC1`: “inactive”.
On the same count and under the same terms, next, `COc1cccc(-c2cnc3c(NC(C)=O)cc(-c4cccc(NC(C)=O)c4)cn23)c1`: “inactive”.
Take `Cc1ccc(NC(=O)C2CC(c3ccc(F)cc3)=NO2)cc1` (stereo not drawn): the Potency entry is “inactive”.
Take `CCOC(=O)c1cc(NC(=O)c2ccc(F)cc2)c(=O)n2c1oc1ccccc12`: the Potency result was “inactive”.
In the case of `Cc1nnc(NC(=O)CSc2nc3c([nH]c4ccccc43)c(=O)n2-c2cccc(Cl)c2)s1`, the Potency result was “inactive”.
Still for that read-out and setting: next, `O=C(C1CCN(c2nnc(-n3cccc3)s2)CC1)N1CCc2ccccc2C1`: 35.5 µM (active); `Cc1nn(-c2ccc(N3CCCCC3)nn2)c(C)c1CCC(=O)NCc1ccccc1F`: “inactive”.
